{"source": "PubChem BioAssay (EPA / NIEHS)", "note": "Active and inactive are the calls of the source. How the source made its calls: active means hit-call score of the fitted dose curve at least 0.9, where 1 is the maximum; inactive means score below 0.9."}
{"read-out": "Potassium channel subfamily K member 1 (KCNK1), KCNK1 (gene 3775)", "assay": "LTEA_HepaRG_KCNK1: Life Technologies and Expression Analysis (LTEA) Assay for Potassium channel subfamily K member 1 (KCNK1) using HepaRG (AID 2283511)", "settings": "mRNA level, 48 h; actives raise or lower the signal", "in_short": "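HepaRG, 48 h exposure, 8-pt half-log series top 100 uM, 0.5% DMSO vehicle, duplicates. Readout: KCNK1 transcript by qRT-PCR (Fluidigm array), housekeeping-normalized; bidirectional curve fit relative to DMSO baseline.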"}
{"smiles": "COc1cc2c(c(OC)c1OC)-c1ccc(OC)c(=O)cc1[C@@H](NC(C)=O)CC2", "outcome": "inactive"}
{"smiles": "CCn1nc(C)c2c1C(=O)NCC(c1ccc(O)cc1)=N2", "outcome": "inactive"}
{"smiles": "CCCCCCCCCC", "outcome": "inactive"}
{"smiles": "O=C(O)c1ccc2c(c1)nc(C(=O)NC1CCN(C3CC3)CC1)n2Cc1cc(-c2ccc(Cl)s2)on1", "outcome": "inactive"}
{"smiles": "Nc1ccn([C@@H]2O[C@H](CO)[C@@H](O)[C@@H]2O)c(=O)n1", "outcome": "inactive"}
{"smiles": "NC(=O)NN=Cc1ccc([N+](=O)[O-])o1", "AC50": "0.223 µM (active)"}
{"smiles": "OC(Cn1cncn1)(Cn1cncn1)c1ccc(F)cc1F", "outcome": "inactive"}
{"smiles": "OCc1ccccc1", "outcome": "inactive"}
{"smiles": "NNC(=O)c1ccncc1", "outcome": "inactive"}
{"smiles": "CCc1ccc(O)c(C(C)(C)C)c1", "outcome": "inactive"}
{"smiles": "CCOC(N)=O", "outcome": "inactive"}
{"smiles": "CC(C)CCCCCCOC(=O)C1CCCCC1C(=O)OCCCCCCC(C)C", "note": "(centres undefined)", "outcome": "inactive"}
{"smiles": "c1ccc(C(O[C@@H]2CCCN(CCc3ccc4c(c3)OCO4)C2)c2ccccc2)cc1", "outcome": "inactive"}
{"smiles": "CC(C)C(=O)Nc1ccc([N+](=O)[O-])c(C(F)(F)F)c1", "outcome": "inactive"}
{"smiles": "NC(=O)N(O)[C@@H]1COc2cc(OCc3ccccc3)ccc21", "outcome": "inactive"}
{"smiles": "O=c1[nH]cnc2c1ncn2[C@H]1CC[C@@H](CO)O1", "outcome": "inactive"}
{"smiles": "NC(N)=O", "outcome": "inactive"}
{"smiles": "COCc1nnc(-c2ccc[n+]([O-])c2)n1-c1c(Cl)c(Cl)cc2[nH]c(=O)c(=O)[nH]c12", "outcome": "inactive"}
{"smiles": "OC[C@H]1O[C@@H]2O[C@H]3[C@H](O)[C@@H](O)[C@@H](O[C@H]4[C@H](O)[C@@H](O)[C@@H](O[C@H]5[C@H](O)[C@@H](O)[C@@H](O[C@H]6[C@H](O)[C@@H](O)[C@@H](O[C@H]7[C@H](O)[C@@H](O)[C@@H](O[C@H]1[C@H](O)[C@H]2O)O[C@@H]7CO)O[C@@H]6CO)O[C@@H]5CO)O[C@@H]4CO)O[C@@H]3CO", "outcome": "inactive"}
{"smiles": "CC(C)CC(C)O", "note": "(centres undefined)", "outcome": "inactive"}
{"smiles": "CCCCN1C(=O)[C@@H]([C@H](O)C2CCCCC2)NC(=O)C12CCN(Cc1ccc(Oc3ccc(C(=O)O)cc3)cc1)CC2", "AC50": "0.391 µM (active)"}
{"smiles": "CC(C)c1nnc2ccc(-c3ocnc3-c3cc(F)ccc3F)cn12", "outcome": "inactive"}
{"smiles": "CNC(C)=O", "outcome": "inactive"}
{"smiles": "OCCNCCO", "outcome": "inactive"}
{"smiles": "C=CN1CCCC1=O", "outcome": "inactive"}
{"smiles": "CCCCCCCCN(C)C", "outcome": "inactive"}
{"smiles": "c1ccc2ncccc2c1", "outcome": "inactive"}
{"smiles": "CCCCCCOC(=O)CC(CC(=O)OCCCCCC)(OC(=O)CCC)C(=O)OCCCCCC", "outcome": "inactive"}
{"smiles": "CCc1cccc(CC)c1N", "outcome": "inactive"}
{"smiles": "O=C1CN(N=Cc2ccc([N+](=O)[O-])o2)C(=O)N1", "outcome": "inactive"}
{"smiles": "CCCC(CCC)C(=O)O", "outcome": "inactive"}
{"smiles": "Cc1ncc([C@@H](CCCCCCc2ccc3c(n2)NCCC3)CC(=O)O)cn1", "outcome": "inactive"}
{"smiles": "CCCCCCCCCCCCCCCCOS(=O)(=O)O", "outcome": "inactive"}
{"smiles": "CCN(CC)C(=S)SSC(=S)N(CC)CC", "outcome": "inactive"}
